Screening data (PubChem)
A selection: hits, their analogues and other compounds. The true share with any hit is near 6.1%.
DRD3 agonist – activates the human D3 dopamine receptor; max activation, %; D3R DiscoveRx beta-arrestin cells, luminescence, 90 min; AID 652048; hit rate 0.58% among 410,000; in the data active = max activation above about 30%
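Cells at 1500/well, incubated overnight, then treated with pinned compounds (dopamine as control) for 90 min at 37 degrees C. DiscoveRx reagent added for 30 - 60 minutes at room temperature; luminescence read.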
D1 agonist – activates the human D1 dopamine receptor. P21728. HEK293 T-REx D1 cells, calcium flux, agonist mode. activation, % at 2 µM. hit rate 1% among 360,000; in the data active = activation above about 30%
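Tetracycline-induced HEK293 TREx D1 cells, force-coupled to calcium signalling, were dye-loaded with a no-wash calcium kit. Compound was pin-added after a 10 s baseline. Fluorescence was read kinetically at 1 cycle/s for 180 s, with calcium rises flagged as agonism.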
ERG-DNA inh – ERG Ets/DNA interaction inhibition; AID 624246; hit rate 0.028% among 370,000; fluorescence polarization, His-ERG Ets domain / labelled DNA; P11308; Potency, µM (doses to about 76.9 µM), most hits filed as inhibitors; active = well fitted inhibition curve with a large enough effect in the polarisation, with a control signal flat; inconclusive = small, poorly fitted or top-dose-only effect, or effect the other way, or a change in a side signal; inactive = no such curve, though single readings can be large or run the other way; the % refers to the polarisation;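 note: polarization taken with two DNA probes labelled with fluorescein and Texas red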
Target sequence (P11308 whole entry, looked up, the tested form may be a part): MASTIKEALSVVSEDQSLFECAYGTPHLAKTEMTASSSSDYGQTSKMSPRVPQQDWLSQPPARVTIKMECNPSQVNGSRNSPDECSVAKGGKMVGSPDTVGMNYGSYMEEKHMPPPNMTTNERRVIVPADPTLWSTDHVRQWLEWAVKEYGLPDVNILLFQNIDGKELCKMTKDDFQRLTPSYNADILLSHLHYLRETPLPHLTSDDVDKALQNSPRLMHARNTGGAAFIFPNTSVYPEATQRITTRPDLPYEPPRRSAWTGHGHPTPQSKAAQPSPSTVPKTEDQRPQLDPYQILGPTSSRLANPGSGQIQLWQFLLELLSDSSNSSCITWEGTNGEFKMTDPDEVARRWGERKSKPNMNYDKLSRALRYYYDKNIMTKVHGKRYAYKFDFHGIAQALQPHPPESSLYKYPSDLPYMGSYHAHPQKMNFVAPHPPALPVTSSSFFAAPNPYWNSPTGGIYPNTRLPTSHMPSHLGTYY
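His-tagged ERG Ets domain (1 uM in the protein solution; 300mM KCl, 50mM Tris-HCl, 1mM EDTA, 1mM DTT, pH 7.5) received compound, then a probe mix of 5 nM fluorescein-DNA and 100nM Texas-615-DNA. Fluorescence polarization was read for both dyes.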
D1 potentiator – enhances dopamine response at the human D1 receptor | P21728 | HEK293 TREx D1 cells, calcium flux, dopamine EC20 potentiation | potentiation, % at 10 µM | hit rate 0.036% among 360,000 | AID 504651; in the data active = potentiation above about 30%
DRD3 antagonist – blocks the human D3 dopamine receptor. AID 652054. P35462. hit rate 2.5% among 360,000. D3R cells, DiscoveRx beta-arrestin luminescence, antagonist mode; active compounds read low. max response, negative = inhibition, %; in the data active = max response below about -50%; inconclusive = no clear call, values can overlap the other calls
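Cells plated overnight at 1500 cells/well, then exposed to library compounds with dopamine controls for 90 minutes at 37 degrees C. DiscoveRx reagent added for 30–60 minutes at room temperature; luminescence read, quantitative HTS format.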
D1 antagonist – human D1 dopamine receptor antagonism. AID 504652. HEK293 TREx D1 cells, calcium flux, dopamine EC80; active compounds read low. activity change, negative = inhibition, % at 10 µM. P21728. hit rate 3.2% among 360,000; in the data active = activity change below about -30%
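After overnight tetracycline induction at 30 C, force-coupled D1 HEK293 cells took up a no-wash calcium dye at room temperature. Compounds were added and monitored 180 s, and the response to EC80 dopamine was then recorded.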
Each line names hits and unclear results; the compound was inactive in the other large screens; ! = not confirmed by another sample.

NS(=O)(=O)c1ccc(N2N=C(c3ccccc3)CC2c2ccccc2Br)cc1 (stereo not drawn)	none (no result: D1 agonist, D1 potentiator, D1 antagonist)
COc1cc(CN2CCC(C(=O)NC(c3ccc(F)cc3)c3ccc4ccccc4n3)CC2)cc(OC)c1 (stereo not drawn)	DRD3 antagonist -68 (no result: D1 agonist, ERG-DNA inh, D1 potentiator, D1 antagonist)
CC(C)(O)C#Cc1ccc(CN2CCN(CCc3ccccc3)C(CCO)C2)s1 (stereo not drawn)	D1 antagonist -37
CN1CCN(c2ccc(Cl)cc2NC(=O)CN2C(=O)NC(C)(c3ccccc3)C2=O)CC1 (stereo not drawn)	none
CCOc1cc(N(CC)CC)ccc1/C=C(/C#N)c1nc2ccccc2[nH]1	D1 agonist 57, DRD3 antagonist -54
CCN(CC)CCn1c(C)nc2ccccc21	none
O=C(NC1CCCC1)C(c1ccncc1)N(C(=O)Cc1cccs1)c1ccccc1 (stereo not drawn)	none
N/C(=N\OC(=O)c1ccc(Cl)c(Cl)c1)c1ccccn1	none
CCN(CC)S(=O)(=O)c1ccc(NCc2ccccc2)nc1	DRD3 agonist 33
Cc1ccc(NC(=O)Nc2nc3ccc(S(C)(=O)=O)cc3s2)cc1	none
Cc1ccc(NC(=O)COC(=O)C2CCC2)cc1S(=O)(=O)N1CCOCC1	none (no result: D1 agonist, D1 potentiator, D1 antagonist)
O=C(O)Cc1ccc(NC(=O)c2ccc3c(c2)C(=O)N(CC2CCCO2)C3=O)cc1 (stereo not drawn)	D1 antagonist -39
CCCCC(C(=O)O)C(C)CC(=O)Nc1ccn(-c2ccccc2)n1 (stereo not drawn)	D1 antagonist -59
Cc1ccc(S(=O)(=O)N(Cc2ccc(F)cc2)Cc2ccco2)cc1	D1 antagonist -33
O=C(CN1C(=O)/C(=C/c2ccccc2F)Sc2ccccc21)N1CCN(c2ccccn2)CC1	none
O=[N+]([O-])c1ccc(OCCCCCN2CCOCC2)cc1	none
C#CCOCCOCCOCCNc1nc(N2CCN(C(=O)CCCCCCCCCCNC(=O)[C@H](CCCCN)n3cc(C)nn3)CC2)nc(N2CCN(C(=O)CCCCCCCCCCNC(=O)[C@@H]([C@H](C)O)n3cc(C)nn3)CC2)n1	D1 agonist 34
COc1ccccc1N1CCN(c2ccc(=O)n(CC(=O)Nc3cc(F)ccc3C)n2)CC1	none (no result: DRD3 antagonist)
Cc1ccccc1CN1C(=O)c2ccccc2Sc2ccc(C(=O)NCCc3ccccc3)cc21	none (no result: DRD3 antagonist)
Cn1c(=O)n(CCc2ccccc2)c(=O)c2c1nc1n2CCN1Cc1ccco1	none
O=C(Cn1cnc2c(OCc3ccccc3)ncnc21)NCc1ccccn1	DRD3 antagonist -67.2 (no result: D1 agonist, D1 potentiator, D1 antagonist)
C[C@@H]1CN([C@@H](C)CO)C(=O)c2cccc(NC(=O)Nc3ccc(F)cc3)c2O[C@@H]1CN(C)Cc1ccc(Oc2ccccc2)cc1	DRD3 antagonist -71 (no result: D1 agonist, D1 potentiator, D1 antagonist)
Cc1cccc(N(CC(=O)NC2CCCC2)C(=O)CCC(=O)Nc2cc(C)on2)c1	DRD3 agonist 32
Cc1ccc(-c2ccc(SCC(=O)c3ccccc3)nn2)cc1	none
Cc1c(OCc2nn[nH]n2)ccc2c3c(c(=O)oc12)CCC(C)C3 (stereo not drawn)	none
Cc1ccc(-c2c[n+](CC(=O)Nc3nc(-c4ccccc4)cs3)c3n2CCC3)cc1	none
O=C(NC1=NCCS1)c1cccc(S(=O)(=O)N2CCCCC2)c1	D1 antagonist -34.1 (no result: DRD3 agonist, ERG-DNA inh, DRD3 antagonist)
Brc1ccc2c(c1)CN1CCCC1=N2	DRD3 antagonist -50
COc1ccc(-c2cc(C(=O)N3CCCC3)c3ccccc3n2)cc1	none
O=C(NC(=S)Nc1ccccc1)C1CCCCC1	none
CC(OC(=O)c1ccc(NC(=O)CC#N)cc1)C(=O)NC(=O)NC1CCCCC1 (stereo not drawn)	D1 antagonist -32
O=C1c2ccccc2C(=O)N1Cc1ccccn1	D1 antagonist -37
O=c1/c(=C\c2ccc(O)cc2)sc2n1C(c1ccccc1)C(c1ccccc1)=NN=2 (stereo not drawn)	D1 agonist 33.2, DRD3 antagonist -59.3, D1 antagonist -50.7
OC[C@@H]1CN(CCN2CCOCC2)C[C@H](n2cnc3c(NCc4ccco4)ncnc32)O1	none (no result: D1 agonist, ERG-DNA inh, D1 potentiator, D1 antagonist)
COc1ccc(CCNC(=O)c2cc(-c3ccccn3)nc3ccccc23)cc1	D1 antagonist -35
CSCc1ccc(C(=O)NCCSc2ccc(Br)cc2)cc1	D1 antagonist -37
Brc1ccc(C2=CC(c3cccs3)n3ncnc3N2)cc1 (stereo not drawn)	D1 agonist 60, DRD3 antagonist inconclusive
